# Test results: PubChem BioAssay (NCATS)
# Several values for one entry are separate records, joined by “and”; a condition that tells them apart may be missing. Equal values may be shown once. Inconclusive results are not listed. Where a call stands in place of a potency, no number is given. A structure can be active in one record and inactive in another. Values without a mark were called inactive. Activity calls are given as the source filed them. Unless noted, calls follow the shape of the dose curve; as a rule, active = well fitted curve in the direction sought with a large enough effect; inconclusive = small, poorly fitted or top-dose-only effect, or another doubt; inactive = no such curve, though single readings can be large; an effect the other way counts as inactive or inconclusive.
# Legend:
# [1] = target: Cellular tumor antigen p53 (Homo sapiens) (UniProt P04637); experiment: Primary qHTS for small molecule compounds that upregulate eGFP-tagged delta133p53alpha (in N-terminal) cells. (AID 2060322); conditions: NCI-H358 eGFP-delta133p53alpha fluorescence, 24 h; activation: stronger effect = higher value; also: nearly all actives have a fitted effect of over 75% in size; also: potency is read from the fitted curve at half-maximal effect;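 as to activation: cells pre-induced with doxycycline then dosed without doxycycline; series mostly up to about 56 µM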
# Chain of Cellular tumor antigen p53 (Homo sapiens) (P04637 whole entry, looked up): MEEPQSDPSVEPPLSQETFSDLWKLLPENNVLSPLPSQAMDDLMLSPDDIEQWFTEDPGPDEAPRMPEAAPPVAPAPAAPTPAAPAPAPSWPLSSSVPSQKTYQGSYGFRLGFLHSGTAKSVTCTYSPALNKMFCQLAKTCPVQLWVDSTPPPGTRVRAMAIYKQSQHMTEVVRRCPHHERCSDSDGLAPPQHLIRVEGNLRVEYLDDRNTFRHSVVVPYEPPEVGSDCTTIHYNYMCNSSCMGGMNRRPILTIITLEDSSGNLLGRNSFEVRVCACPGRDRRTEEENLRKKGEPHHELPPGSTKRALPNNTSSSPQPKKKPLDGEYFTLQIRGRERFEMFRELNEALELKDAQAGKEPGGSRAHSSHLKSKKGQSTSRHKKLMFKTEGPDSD
# How it was run: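 NCI-H358 cells pre-induced 24 h with 10 ng/ml doxycycline for eGFP-delta133p53alpha, plated dox-free and exposed 24 h at 37C to titrated compounds. Fixed, Hoechst-stained; gated GFP peak intensity by laser scanning cytometry, normalized to DMSO (0%) and 57.5 uM 5-azacytidine (100%).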
# [2] = target: Cellular tumor antigen p53 (Homo sapiens) (UniProt P04637); experiment: Primary qHTS for small molecule compounds that upregulate eGFP-tagged delta133p53alpha (in C-terminal) cells. (AID 2060324); also: potency is read from the fitted curve at half-maximal effect
# How it was run: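 Readout: filtered GFP peak intensity of gated cells (laser scanning cytometer), normalized plate-wise to intraplate controls, DMSO wells = 0% activity. Cells: NCI-H358 D133p53a-eGFP, dox 100 ng/ml 24 h beforehand, then compound 24 h, 37 °C.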
# [3] = target: Aldehyde dehydrogenase, mitochondrial (Homo sapiens) (UniProt P05091); experiment: qHTS for Inhibitors of the Aldehyde Dehydrogenase Family (ALDH2) Validation screens (AID 2061302; active = well fitted inhibition curve with a large enough effect; title and protocol of this record describe different tests; also: potency is read from the fitted curve at half-maximal effect)
# [4] = qHTS for Inhibitors of the Aldehyde Dehydrogenase Family (ALDH1A2, ALDH1A3, ALDH2, ALDH3A1) (AID 2061307); also: nearly all actives have a fitted effect of over 50% in size
# [5] = target: Retinaldehyde dehydrogenase 3 (Homo sapiens) (UniProt P47895); experiment: qHTS for Inhibitors of the Aldehyde Dehydrogenase Family (ALDH1A3) Confirmatory screens (AID 2061311); also: potency is read from the fitted curve at half-maximal effect; nearly all actives have a fitted effect of over 60% in size
# [6] = target: Retinal dehydrogenase 2 (Homo sapiens) (UniProt O94788); experiment: qHTS for Inhibitors of the Aldehyde Dehydrogenase Family (ALDH1A2) Confirmation screens (AID 2061314); also: nearly all actives have a fitted effect of over 65% in size
# [7] = target: Aldehyde dehydrogenase 1A1 (Homo sapiens) (UniProt P00352); experiment: qHTS for Inhibitors of the Aldehyde Dehydrogenase Family (ALDH1A1) Confirmatory screens (AID 2061316); also: nearly all actives have a fitted effect of over 65% in size; also: potency is read from the fitted curve at half-maximal effect
# [8] = target: Retinaldehyde dehydrogenase 3 (Homo sapiens) (UniProt P47895); experiment: qHTS for Inhibitors of the Aldehyde Dehydrogenase Family (ALDH1A3) Primary screen (AID 2061315)
# [9] = BET inhibitor-based combinations targeting novel dependencies in MECOM-rearranged (r) AML: OCI-AML3 cell line (AID 2202232); conditions: Potency: OCI-AML3 viability; also: nearly all actives have a fitted effect of over 35% in size; also: potency is read from the fitted curve at half-maximal effect
# How it was run: (§1)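 Here, 11-point titrations of each agent were applied to 500 seeded cells and incubated 48 hr; CellTiter-Glo signal, scaled against DMSO and empty wells, was integrated as AUC, then Z-scored within the individual line.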
# [10] = BET inhibitor-based combinations targeting novel dependencies in MECOM-rearranged (r) AML: MV-4-11 cell line (AID 2202233); also: potency is read from the fitted curve at half-maximal effect; nearly all actives have a fitted effect of over 45% in size
# How it was run: (§2)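 Normalized to DMSO and empty-well controls, the luminescence data from CellTiter-Glo after 48 hr drug exposure were fitted across 11 concentrations. Reported metrics are area under the dose-response curve and its Z-transformed form.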
# [11] = BET inhibitor-based combinations targeting novel dependencies in MECOM-rearranged (r) AML: HNT-34 cell line (AID 2202234); also: potency is read from the fitted curve at half-maximal effect; nearly all actives have a fitted effect of over 35% in size
# How it was run: as §2
# [12] = BET inhibitor-based combinations targeting novel dependencies in MECOM-rearranged (r) AML: UCSD-AML1 cell line (AID 2202235); also: series mostly up to about 46 µM; nearly all actives have a fitted effect of over 40% in size
# How it was run: as §2
# [13] = BET inhibitor-based combinations targeting novel dependencies in MECOM-rearranged (r) AML: AML-191 cell line (AID 2202236; also: nearly all actives have a fitted effect of over 35% in size)
# How it was run: as §1
# [14] = BET inhibitor-based combinations targeting novel dependencies in MECOM-rearranged (r) AML: AML-194 cell line (AID 2202237; also: nearly all actives have a fitted effect of over 40% in size)
# How it was run: as §1
# [15] = target: Aldehyde dehydrogenase, mitochondrial (Homo sapiens) (UniProt P05091); experiment: qHTS for Inhibitors of the Aldehyde Dehydrogenase Family (ALDH2) Primary screen (AID 2061308); also: nearly all actives have a fitted effect of over 55% in size
# [16] = target: Retinaldehyde dehydrogenase 3 (Homo sapiens) (UniProt P47895); experiment: qHTS for Inhibitors of the Aldehyde Dehydrogenase Family (ALDH1A3) Validation screen (AID 2061312); also: nearly all actives have a fitted effect of over 45% in size; also: potency is read from the fitted curve at half-maximal effect
smiles,measurement,setting,value
CN1CCc2cc(O)cc3c2[C@H]1Cc1ccc(O)c(O)c1-3,activation,[1],-32.2%
same,Potency,[2],inactive
same,Potency,[3],inactive
same,Potency,[4],inactive
same,Potency,[5],12.7 µM (active)
same,Potency,[6],inactive
same,Potency,[7],inactive
c1ccc2c(N3CCNCC3)cccc2c1,activation,[1],-14.7%
same,Potency,[2],inactive
same,Potency,[3],inactive
O=C(Cc1ccc(Cl)c(Cl)c1)N1CCCCC1CN1CCCC1 (stereo not given),activation,[1],-15.5%
same,Potency,[2],inactive
CN1CCN(c2ccc([N+](=O)[O-])c3no[n+]([O-])c23)CC1,Potency,[1],21.3 µM (active)
same,activation,[1],8.01%
same,Potency,[8],inactive
same,Potency,[9],9.34 µM (active)
same,Potency,[10],14.8 µM (active)
same,Potency,[11],18.6 µM (active)
Cc1cc([C@@H]2CCCN2C)on1,activation,[1],4.82%
same,Potency,[2],inactive
same,Potency,[3],inactive
CN(C)[C@@H]1C(=O)C(C(N)=O)=C(O)[C@@]2(O)C(=O)C3=C(O)c4c(O)cccc4[C@@](C)(O)[C@H]3C[C@@H]12,Potency,[1],21.9 µM (active)
same,activation,[1],-14.3%
same,Potency,[9],inactive
same,Potency,[12],inactive
same,Potency,[13],inactive
same,Potency,[14],inactive
c1ccc2c(c1)[I+]c1ccccc1-2,activation,[1],35.2%
same,Potency,[2],23.9 µM (active)
same,Potency,[3],7.08 µM (active)
CC(=O)NCCc1c[nH]c2ccccc12,activation,[1],-24.3%
same,Potency,[2],inactive
same,Potency,[3],inactive
same,Potency,[15],inactive
same,Potency,[16],inactive
same,Potency,[8],inactive
CN(C)CCc1c[nH]c2cccc(OP(=O)(O)O)c12,activation,[1],-1.69%
O=C(NC1CN2CCC1CC2)c1cc2ccoc2cn1 (stereo not given),activation,[1],-11.8%
same,Potency,[2],inactive
same,Potency,[3],inactive
CCn1cnc2c(Nc3cccc(Cl)c3)nc(N[C@@H]3CCCC[C@@H]3N)nc21,Potency,[1],6.01 µM (active)
same,Potency,[2],5.36 µM (active)
same,Potency,[3],inactive
O=c1ccc2[nH]cc(C3=CCNCC3)c2[nH]1,activation,[1],-8.35%
same,Potency,[2],inactive
same,Potency,[3],inactive
same,Potency,[4],inactive
same,Potency,[16],0.398 µM (active)
NC(=O)CI,activation,[1],22%
same,Potency,[2],inactive
same,Potency,[3],5.01 µM (active)
same,Potency,[4],28.3 µM (active)
same,Potency,[5],6.34 µM (active)
same,Potency,[7],20.1 µM (active)
CC(C)Oc1cccnc1N(C)C1CCN(Cc2ccccc2)CC1,activation,[1],-4.1%
same,Potency,[2],inactive
same,Potency,[3],inactive
same,Potency,[16],inactive
C[C@H]1C2Cc3ccc(O)cc3[C@@]1(C)CCN2CC1CC1,activation,[1],-23.4%
same,Potency,[2],inactive
same,Potency,[3],inactive
same,Potency,[16],inactive
Oc1ccc2c3c1O[C@H]1c4[nH]c5c(c4C[C@@]4(O)[C@@H](C2)N(CC2CC2)CC[C@]314)C[C@@]1(O)[C@H]2Cc3ccc(O)c4c3[C@@]1(CCN2CC1CC1)[C@H]5O4,activation,[1],26.8% and -10.8%
same,Potency,[2],inactive
same,Potency,[3],inactive
same,Potency,[16],inactive
Clc1cnc(Oc2ccc(Oc3ncc(Cl)cc3Cl)cc2)c(Cl)c1,activation,[1],-22.6%
same,Potency,[2],inactive
same,Potency,[3],inactive
same,Potency,[16],inactive
NC(CP(=O)(O)O)C(=O)O (stereo not given),activation,[1],-3.82%
same,Potency,[2],inactive
same,Potency,[3],inactive
same,Potency,[16],inactive
NC(=O)c1cc(N2CC2)c([N+](=O)[O-])cc1[N+](=O)[O-],activation,[1],-14.9%
same,Potency,[2],inactive
same,Potency,[3],inactive
same,Potency,[16],inactive
CP(=O)(O)C1=CCNCC1,activation,[1],-37.6%
same,Potency,[2],inactive
same,Potency,[3],inactive
same,Potency,[16],inactive
Cc1[nH]c2ccc(O)cc2c1CCN,activation,[1],-25.5%
same,Potency,[2],inactive
same,Potency,[3],inactive
same,Potency,[16],inactive
CCCC[N+]1(C)C2CC(OC(=O)[C@H](CO)c3ccccc3)CC1C1OC12 (stereo not given in full),activation,[1],-8.28%
same,Potency,[2],inactive
same,Potency,[3],inactive
same,Potency,[16],inactive
Oc1ccc2c3c1O[C@H]1c4oc5ccccc5c4C[C@@]4(O)C(C2)N(CC2CC2)CCC314 (stereo not given in full),activation,[1],-83.6%
same,Potency,[2],inactive
same,Potency,[3],inactive
same,Potency,[16],inactive
CCCN1CC[C@@H]2c3cc(O)ccc3CC[C@@H]21,activation,[1],-3.44%
same,Potency,[2],inactive
same,Potency,[3],inactive
same,Potency,[16],inactive
CC(=O)[C@H]1CCC2C3CC[C@H]4C[C@H](O)CC[C@]4(C)C3CC[C@@]21C (stereo not given in full),activation,[1],-16.4%
same,Potency,[2],inactive
same,Potency,[3],inactive
same,Potency,[16],inactive
CN(C(=O)Cc1ccc(Cl)c(Cl)c1)C(CN1CCCC1)c1cccc(OCC(=O)O)c1 (stereo not given),activation,[1],-43.2%
same,Potency,[2],inactive
same,Potency,[3],inactive
same,Potency,[16],inactive
CC(N)Cc1c[nH]c2ccc(OCc3cccs3)cc12 (stereo not given),activation,[1],-31.9%
same,Potency,[2],inactive
same,Potency,[3],inactive
same,Potency,[16],inactive
NCCc1ccc(O)cc1,activation,[1],0.565% and 11.2%
same,Potency,[2],inactive
same,Potency,[3],inactive
same,Potency,[16],inactive
CCCN(CCC)C1CCc2ccc(O)cc2C1 (stereo not given),activation,[1],-10.8%
same,Potency,[2],inactive
same,Potency,[3],inactive
same,Potency,[16],inactive
Clc1cc(I)cc(Cl)c1NC1=NCCN1,activation,[1],-24.7%
same,Potency,[2],inactive
same,Potency,[3],inactive
same,Potency,[16],inactive
COc1ccc(OC)c(C(O)C(C)N)c1 (stereo not given),activation,[1],15.6%
same,Potency,[2],inactive
same,Potency,[3],inactive
same,Potency,[16],inactive
COc1ccc(CNC(=O)/C=C/c2ccc3[nH]cc(CCN(C)C)c3c2)cc1,activation,[1],13.3%
same,Potency,[2],inactive
same,Potency,[3],inactive
same,Potency,[16],inactive
